KKLEB tox: cytotoxicity in KKLEB CF airway cells, primary screen, cytotoxicity control for CF NF-kB inhibitor project, cell-based, uHTS, fluorescence assay plates; KKLEB CF airway cells viability, ATPlite luminescence, overnight; hits give low values; cells stimulated with P. aeruginosa culture filtrate; activity change (cytotoxicity), % at 5 µM; 0.36% of 360,000 active;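 active means corrected activity change at or below -50% at 5 µM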
CF NFkB inh: inhibitors of PAF-induced NF-kB signaling, primary screen, cell-based, GFP fluorescence, uHTS; inhibition, % at 5 µM; KKLEB NF-kB-GFP reporter, GFP fluorescence overnight; 0.86% of 360,000 active; AID 588850, 2011;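 active means at least 50% inhibition at 5 µM, scaled per plate between neutral and stimulator controls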;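 further: PAF is a Pseudomonas aeruginosa culture filtrate used as stimulus; plate controls were PAF-stimulated DMSO wells for no effect and unstimulated DMSO wells for full effect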
Peg3 prom inh: Peg3 promoter-driven luciferase inhibitors, primary screen, cell-based, HeLa, luciferase luminescence | HeLa PEG-Prom luciferase reporter, overnight | inhibition, % at 20 µM | 1.7% of 360,000 active | AID 588405, 2011;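 active means inhibition of at least 50% at 20 µM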
HIF-2a block: HIF-2a reporter inhibitors, primary screen, luminescence, 786-0 RCC cells. 786-0 RCC cells HIF-2a reporter, luciferase luminescence, overnight. inhibition, % at 18.8 µM. 0.72% of 360,000 active. AID 624352, 2012;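 active means inhibition of the luminescence signal of 40% or more relative to plate controls, in a single-dose primary screen at 18.75 µM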
ABHD5 PLIN5 PPI: ABHD5-PLIN5 interaction inhibitors, primary screen, cell lysate, split luciferase complementation, luminescence. Perilipin-5 (Homo sapiens) + 1-acylglycerol-3-phosphate O-acyltransferase ABHD5 (Homo …. Split G. princeps luciferase complementation, 4 h. inhibition, % at 4 µM. 0.78% of 360,000 active. AID 602281, 2012;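 active means inhibition above the mean inhibition across every tested compound plus 3 SD, cut at about 22% in these data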;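 further: 0% = DMSO only wells and the 100% control is not disclosed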
Target sequence (Q00G26 whole entry, looked up): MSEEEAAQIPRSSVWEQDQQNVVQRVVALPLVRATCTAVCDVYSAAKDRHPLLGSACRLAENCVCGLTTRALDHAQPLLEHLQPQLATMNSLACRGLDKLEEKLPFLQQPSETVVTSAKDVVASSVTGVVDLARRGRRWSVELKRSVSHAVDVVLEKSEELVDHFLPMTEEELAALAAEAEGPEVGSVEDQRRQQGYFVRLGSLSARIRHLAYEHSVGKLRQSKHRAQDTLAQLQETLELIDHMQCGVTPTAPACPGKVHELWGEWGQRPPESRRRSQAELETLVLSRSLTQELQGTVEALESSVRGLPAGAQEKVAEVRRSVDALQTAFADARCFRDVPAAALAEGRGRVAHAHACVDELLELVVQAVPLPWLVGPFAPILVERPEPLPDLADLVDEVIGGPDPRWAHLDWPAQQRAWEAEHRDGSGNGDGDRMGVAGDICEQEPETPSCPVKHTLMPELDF
Target sequence (Q8WTS1 whole entry, looked up): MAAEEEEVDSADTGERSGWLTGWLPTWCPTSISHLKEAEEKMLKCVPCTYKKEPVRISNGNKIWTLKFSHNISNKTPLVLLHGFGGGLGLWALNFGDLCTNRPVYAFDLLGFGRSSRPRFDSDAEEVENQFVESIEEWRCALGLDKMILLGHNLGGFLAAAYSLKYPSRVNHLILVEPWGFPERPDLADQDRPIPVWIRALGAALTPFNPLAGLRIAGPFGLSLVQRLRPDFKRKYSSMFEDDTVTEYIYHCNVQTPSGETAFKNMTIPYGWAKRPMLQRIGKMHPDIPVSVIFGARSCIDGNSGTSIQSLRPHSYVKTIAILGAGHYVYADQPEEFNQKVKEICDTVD
Mdm2 MdmX PPI: inhibitors of human Mdm2-MdmX association, primary screen, cell-based, luminescence, split luciferase, SaOS-2, uHTS; SaOS-2 split-luciferase Mdm2/MdmX complementation; inhibition, % at 8 µM; 3% of 330,000 active;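 active means inhibition of at least 50% at 8 µM in the primary screen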
Starred values were filed as active, the others as inactive; nt = not tested or not shown. Most compounds without a hit are left out; they make up all but 4.6% or so of the library.

SMILES	KKLEB tox	CF NFkB inh	Peg3 prom inh	HIF-2a block	ABHD5 PLIN5 PPI	Mdm2 MdmX PPI
CN(c1ccccc1)S(=O)(=O)c1cccc(NS(=O)(=O)c2cccc(C(=O)O)c2)c1	2	-14	13	7	22*	-35
CC1CCCC(NC(=O)NC(=O)CCl)C1C (stereo not drawn)	-9	16	51*	7	3	26
COc1ccccc1CNC(=O)c1cc(C(=O)CC(C)C)c[nH]1	1	13	13	-11	-4	-9
O=C(O)Cc1ccc2c(c1)Cc1cccnc1O2	4	-3	-38	-19	1	nt
COc1ccc(OC)c(NC(=O)Cc2ccc(NC3=NC4CS(=O)(=O)CC4S3)cc2)c1 (stereo not drawn)	-15	-2	9	-8	4	17
Nc1nc2nc(-c3ccccc3)cc(C(F)(F)F)c2s1	-2	-12	2	-13	-16	31
Cc1ccc(S(=O)(=O)N(C)C)cc1NC(=O)c1cc(-c2ccncc2)nc2ccccc12	9	1	52*	4	-7	18
O=C(NCCCl)Nc1ncn[nH]1	-11	-5	100*	-4	-3	nt
CCN(CC)CCNC(=O)c1nn(-c2ccc(Cl)cc2)c2c1CCc1cc(OC)ccc1-2	-6	19	94*	-22	4	nt
Cc1cc(=O)n2nc(N3CCCC(C(=O)Nc4ccc(C)c(C)c4)C3)sc2n1 (stereo not drawn)	-1	4	6	-13	2	0
CC(NC(=O)C1CCN(CCOc2ccc(Cl)cc2)CC1)c1cccc2ccccc12 (stereo not drawn)	-11	27	69*	2	7	nt
CCC(CO)[n+]1c(C)cc(/C=C2\Sc3ccccc3N2Cc2ccccc2)cc1C (stereo not drawn)	-6	10	62*	-11	8	nt
CCOc1ccc(N2CC(C(=O)Nc3cccnc3)CC2=O)cc1 (stereo not drawn)	-3	2	14	19	1	5
Cc1cc(C)nc(NC(N)=NCCc2ccccc2)n1	-10	11	35	37	4	nt
COc1ccccc1-c1cc2nc(-c3ccccc3)cc(N3CCN(C(=O)c4ccco4)CC3)n2n1	-16	34	73*	-23	4	nt
CCOC(=O)N1CCN(C(=O)C[C@@H]2C[C@@]3(C(=O)OCC)CCCC=C3N(CCC3=CCCCC3)C2=O)CC1	nt	nt	nt	1	-1	nt
COc1cc(C(=O)N/N=C/c2sccc2C)cc(OC)c1OC	-10	52*	-8	20	0	nt
COc1ccc(C2NC(=O)c3ccccc3N2)cc1OC (stereo not drawn)	-8	8	-93	-135	-2	16
O=C(NC(c1ccc(F)cc1)c1ccc2ccccc2n1)C1CCN(Cc2ccc3ccccc3n2)CC1 (stereo not drawn)	1	11	10	19	14	nt
Cc1ccccc1C(=O)c1cccn1CC(=O)NCCCN1CCCCC1	-4	3	-15	2	-1	12
Cc1ccc(Cn2nc(C)c(NC(=O)CSc3nc4c(c(C(F)(F)F)n3)CCc3ccccc3-4)c2C)cc1	6	13	50*	13	-1	nt
COc1cc(NC(=O)c2cccc3c(-c4cnn(C)c4)coc23)cc(OC)c1OC	-4	-6	78*	-60	6	nt
O=C(COC(=O)C12CC3CC(CC(Br)(C3)C1)C2)Nc1cccc(S(=O)(=O)N2CCOCC2)c1	-18	-2	8	14	-2	11
Cc1ccc(C)c(S(=O)(=O)Nc2cc(SCC(=O)O)c(O)c3ccccc23)c1	-54*	81*	97*	66*	12	nt
COc1ccc(CC(N)c2csc(NC(=O)Nc3ccccc3Cc3ccccc3)n2)cc1 (stereo not drawn)	3	3	104*	4	2	nt
SMILES	KKLEB tox	CF NFkB inh	Peg3 prom inh	HIF-2a block	ABHD5 PLIN5 PPI	Mdm2 MdmX PPI
O=C(CN1C(=O)S/C(=C\C=C\c2ccccc2)C1=O)Nc1ccccc1C(=O)O	-1	1	-9	-21	6	8
O=C(N=Nc1c(O)[nH]c2ccc(Cl)cc12)c1cc(-c2cccs2)nc2ccccc12	4	-5	70*	-18	2	nt
Cc1cccc(S(=O)(=O)Nc2nc3ccccc3nc2OC(C)C)c1	6	-9	12	12	-6	0
N#Cc1cccc(C(=O)C(=O)N2CCCN(Cc3ccc(F)cc3)CC2)c1	nt	nt	nt	4	1	nt
CCNC(=O)C1(C)CCCN(C(=O)c2ccc(F)c(C)c2)C1 (stereo not drawn)	6	-16	4	11	-12	nt
CCCc1ccc(C(O)c2ncc(-c3cccc(C)c3)[nH]2)cc1 (stereo not drawn)	4	14	-41	-84	-18	nt
Fc1ccc(CSc2nnc(-c3cccnc3)n2Cc2ccco2)cc1	-5	10	10	14	16	-13
Fc1ccc(-n2nnc(-c3cnc4ccccc4c3)n2)cc1	-12	-28	52*	21	-6	5
CSc1cccc(CN2CCC(CO)(Cc3cccc(C(F)(F)F)c3)CC2)c1	-16	30	52*	17	11	46
Clc1ccc2c(NCCNC3CCCCC3)ccnc2c1	-17	12	84*	-36	-4	nt
CCc1nc(Nc2cccc(O)c2)c2oc3ccccc3c2n1	5	12	57*	10	-3	36
CC(C)(C)NC(=O)C[C@H]1C[C@H](C(=O)N2CCCCC2)[C@@]2(CCc3ccccc3)c3[nH]c4cc(-c5ccco5)ccc4c3CCN2C1=O	7	13	16	1	10	36
CN(C(=S)Nc1ccc(F)cc1)C(c1ccccc1)c1ccccc1	9	-8	11	22	-1	15
C#CCOCCOCCOCCNc1nc(N2CCN(C(=O)Cn3cc(CCCCN)nn3)CC2)nc(N2CCN(C(=O)[C@H]([C@@H](C)CC)n3cc(CCCCN)nn3)CC2)n1	-6	16	-17	12	2	-8
COc1cccc(-c2cc3nc(-c4ccccc4)cc(N4CCN(C(=O)c5ccoc5)CC4)n3n2)c1	-16	20	72*	-12	5	nt
Cc1ccc(N=Cc2cc(Cc3ccccc3Cl)cc([N+](=O)[O-])c2O)c(O)c1	6	73*	-41	-32	8	37
COCCNC(=O)C1(C)CCCN(Cc2ccc(Cl)c(Cl)c2)C1 (stereo not drawn)	12	-4	10	13	-1	nt
CCOC(=O)c1c(CSc2ccccc2)n(C)c2cc(Br)c(OCC(O)CNC(CO)(CO)CO)cc12 (stereo not drawn)	-6	-4	97*	34	15	nt
CC(C)(C)S(=O)N1Cc2cc(C(=O)NCc3ccc4c(c3)OCO4)nc(-c3cccc(-c4cc5ccccc5o4)c3)c2[C@@H]1CCO (stereo partly drawn)	-10	14	33	3	24*	nt

High-throughput results: PubChem BioAssay, several laboratories
